Among the data in PubChem BioAssay (NCI) are growth values, retold here.

Among the test systems are UACC-62 melanoma; K-562 leukemia; MALME-3M melanoma; MDA-MB-231 breast; RXF 393 renal; SF-268 CNS; SF-295 CNS; SF-539 CNS; UACC-257 melanoma; HCT-15 colon; HT29 colon; SNB-75 CNS; SNB-19 CNS; U251 CNS; PC-3 prostate; SK-MEL-5 melanoma; LOX IMVI melanoma; SK-MEL-2 melanoma.
What all share (test): NCI-60 one-dose screen, 48 h (100 = growth as untreated, 0 = no growth, -100 = all killed)
For the next test, the system named is M14 melanoma. To be noted: 10 µM.
The next test relates to SK-MEL-28 melanoma. The note with it: 10 µM.

Where “and” joins values, the source holds several entries; their conditions need not be identical. Identical values can stand only once. Compounds without any hit were thinned out: in the full panel of roughly 83,000, 20% have a hit.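 Step 1: grow cells in 96-well plates. Step 2: add test compound at a single concentration. Step 3: incubate 48 h. Step 4: record percent growth.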 A number with no mark means an inactive call. Calls of active or inactive are those of the source. Rule for the calls: active = growth percent below 10; inactive = the rest. Starred links: 1 amine or outer side, 2 acyl side, 3 side chain; linkers in the order of their positions; H or OH if unused. Positions of bridges follow the written chain, without caps; N, C: chain ends. Non-standard residues stand in square brackets, D forms with d. Residues, ends and D or L forms follow the SMILES beside them. Chains are numbered I, II in the order given. Actinocin(9to1) = Cc1c2oc3c(C)ccc(C(=O)[*:1])c3nc-2c(C(=O)[*:2])c(N)c1=O; aThr = C[C@H](O)[C@H](N)C(=O)O; NMeV = CN[C@H](C(=O)O)C(C)C; Sar = CNCC(=O)O

In the case of `Cc1ccc2nc(N/N=C/c3ccc(C)s3)cc(C)c2c1`, in the test with UACC-62 melanoma (100 µM), the growth is -99.1% (active) and -100% (active).
`O=C(/C(=C/c1ccccc1)CBr)c1ccccc1`: the growth in the test with K-562 leukemia (10 µM) is 9.75% (active); with MALME-3M melanoma (10 µM) it was 77.5%; in the test on MDA-MB-231 breast (10 µM), 58.3%; in the test on RXF 393 renal (10 µM) it was 71.7%; with SF-268 CNS (10 µM), 84.4%; in the test with SF-295 CNS (10 µM), 95.1%. Moreover, the growth with SF-539 CNS (10 µM) is 82.7%; in the test on UACC-257 melanoma (10 µM) it was 73.9%; in the test on M14 melanoma it was 65.8%; with HCT-15 colon (10 µM) it was 47%; in the test on HT29 colon (10 µM), 83.7%; in the test on SNB-75 CNS (10 µM), 48.6%. Moreover, the growth in the test on SNB-19 CNS (10 µM) was 90.9%; in the test with U251 CNS (10 µM) it was 78.6%; in the test with PC-3 prostate (10 µM), 74.8%; with SK-MEL-5 melanoma (10 µM), 87.7%; in the test on UACC-62 melanoma (10 µM) it was 72.7%; with LOX IMVI melanoma (10 µM) it was 44.3%. Further, the growth is 94.4% with SK-MEL-28 melanoma and 93.4% in the test on SK-MEL-2 melanoma (10 µM).
`CSc1ccc2c(c1)C(N1CCN(C)CC1)Cc1ccccc1S2` (stereo not drawn): the growth was -46.6% (active) with MALME-3M melanoma (10 µM); -11.6% (active) with MDA-MB-231 breast (10 µM); 25.1% in the test with RXF 393 renal (10 µM); 36.7% with SF-268 CNS (10 µM); 44.1% in the test on SF-295 CNS (10 µM); 60.1% in the test on SF-539 CNS (10 µM). The growth with UACC-257 melanoma (10 µM) is -61.6% (active); in the test with HCT-15 colon (10 µM), 10.3%; in the test with HT29 colon (10 µM), -15.9% (active); in the test with SNB-75 CNS (10 µM) it was 0.687% (active); in the test on SNB-19 CNS (10 µM) it was 54.7%; in the test with U251 CNS (10 µM) it was 33.3%. The growth with PC-3 prostate (10 µM) is 26.5%; in the test on SK-MEL-5 melanoma (10 µM), -86.6% (active); in the test on UACC-62 melanoma (10 µM), -69.5% (active); with LOX IMVI melanoma (10 µM), -5.64% (active); with SK-MEL-28 melanoma it was -63.8% (active).
As for `COc1cc(C(C)(C)C)cc(OC)c1C(O)(c1c(OC)cc(C(C)(C)C)cc1OC)c1c(OC)cc(C(C)(C)C)cc1OC`, the growth was -89.4% (active) in the test on K-562 leukemia (10 µM); -80.8% (active) in the test with MALME-3M melanoma (10 µM); -85.2% (active) in the test on MDA-MB-231 breast (10 µM); -27.4% (active) with RXF 393 renal (10 µM); -77% (active) in the test with SF-268 CNS (10 µM); -78.9% (active) in the test with SF-295 CNS (10 µM). The growth was -46.1% (active) with UACC-257 melanoma (10 µM); -94.6% (active) in the test with M14 melanoma; -85.8% (active) in the test on HCT-15 colon (10 µM); -100% (active) in the test with HT29 colon (10 µM); -94.1% (active) with SNB-75 CNS (10 µM); -96.1% (active) in the test with SNB-19 CNS (10 µM). In addition, the growth with U251 CNS (10 µM) was -91.6% (active); with PC-3 prostate (10 µM), -86.8% (active); with SK-MEL-5 melanoma (10 µM), -93.7% (active); with UACC-62 melanoma (10 µM) it was -86.3% (active); in the test with LOX IMVI melanoma (10 µM) it was -69.2% (active); with SK-MEL-28 melanoma, -99.4% (active). Further, in the test on SK-MEL-2 melanoma (10 µM), the growth is -59.1% (active).
For the compound `Cc1c2oc3c(C)ccc(C(=O)N[C@@H]4C(=O)N[C@H](C(C)C)C(=O)N5CCC[C@H]5C(=O)N(C)CC(=O)N(C)[C@@H](C(C)C)C(=O)O[C@H]4C)c3nc-2c(C(=O)N[C@@H]2C(=O)N[C@H](C(C)C)C(=O)N3CCC[C@H]3C(=O)N(C)CC(=O)N(C)[C@@H](C(C)C)C(=O)O[C@H]2C)c(N)c1=O` (I: [aThr][dV]P[Sar][NMeV] / II: [aThr][dV]P[Sar][NMeV]; ester I:1-I:C, II:1-II:C; linker I:N-II:N via Actinocin(9to1)), the growth in the test with K-562 leukemia (0.0025 µM) was 18.8%; with K-562 leukemia (10 µM), 0.49% (active); with MALME-3M melanoma (0.0025 µM), 66.3%; in the test on MALME-3M melanoma (10 µM) it was -61.4% (active); in the test with MDA-MB-231 breast (0.0025 µM) it was 64.2%; in the test with MDA-MB-231 breast (10 µM), -2.13% (active). The growth is 31.1% with RXF 393 renal (0.0025 µM); -45.9% (active) in the test on RXF 393 renal (10 µM); 46.1% with SF-268 CNS (0.0025 µM); -9.34% (active) in the test on SF-268 CNS (10 µM); 62.4% with SF-295 CNS (0.0025 µM); -8.12% (active) in the test with SF-295 CNS (10 µM). Further, the growth in the test with SF-539 CNS (0.0025 µM) is 25.5%; in the test with SF-539 CNS (10 µM), -54.7% (active); in the test on UACC-257 melanoma (0.0025 µM) it was 30.6%; with UACC-257 melanoma (10 µM), -29.8% (active); in the test on HCT-15 colon (0.0025 µM) it was 74.4%; in the test with HCT-15 colon (10 µM) it was 2.4% (active). The growth with HT29 colon (0.0025 µM) is 29.4%; in the test on HT29 colon (10 µM) it was -24.1% (active); with SNB-75 CNS (0.0025 µM) it was 39.6%; with SNB-75 CNS (10 µM) it was -73.6% (active); with SNB-19 CNS (0.0025 µM) it was 38.2%; in the test with SNB-19 CNS (10 µM) it was -0.258% (active). In addition, the growth with U251 CNS (0.0025 µM) is 22.1%; with U251 CNS (10 µM), 6.96% (active); in the test on PC-3 prostate (0.0025 µM) it was 42.8%; in the test with PC-3 prostate (10 µM), 0.295% (active); in the test with SK-MEL-5 melanoma (0.0025 µM), 30.8%; in the test on SK-MEL-5 melanoma (10 µM), -94.8% (active). Further, the growth in the test with UACC-62 melanoma (0.0025 µM) is 36.5%; in the test with UACC-62 melanoma (10 µM), -74.5% (active); with LOX IMVI melanoma (0.0025 µM), 24.3%; with LOX IMVI melanoma (10 µM) it was 9.98% (active); in the test with SK-MEL-2 melanoma (0.0025 µM), 75.4%; in the test on SK-MEL-2 melanoma (10 µM), -53.1% (active).
